The results in this text go back to PubChem BioAssay (EPA / NIEHS).

Structures are written as SMILES. Calls of active or inactive are those of the source. Rule for the calls: active = hit-call score of the fitted dose curve at least 0.9, where 1 is the maximum; inactive = score below 0.9.

Read-out in assay [1]: C-C motif chemokine 2 (Homo sapiens) (UniProt P13500)
As to the kind of experiment: BSK_KF3CT_MCP1: BioMAP Diversity Plus: KF3CT Assay for Monocyte Chemoattractant Protein 1 (MCP1/CCL2) Biomarker Activity (AID 2283073). The conditions noted are these: primary human keratinocytes with fibroblasts; actives raise or lower the signal. An outline of the steps: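 KF3CT skin co-culture (keratinocytes/foreskin fibroblasts), 24 h post-dose; MCP-1 by ELISA; gain/loss of signal fit bidirectionally vs DMSO baseline.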

Read-out in assay [2]: urokinase plasminogen activator (uPA), PLAU (gene 5328)
Description: BSK_KF3CT_uPA: BioMAP Diversity Plus: KF3CT Assay for urokinase plasminogen activator (uPA) Biomarker Activity (AID 2283075). The note with it: primary human keratinocytes with fibroblasts; actives raise or lower the signal. The method in brief:
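Human keratinocyte plus foreskin fibroblast primary co-culture exposed to chemical for 24 h. uPA levels were quantified by ELISA, and activity was fitted bidirectionally against a DMSO negative-control baseline.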

Read-out in assay [3]: CD40, CD40 (gene 958)
As to the kind of experiment: BSK_LPS_CD40: BioMAP Diversity Plus: LPS Assay for CD40 Biomarker Activity (AID 2283076). The note with it: primary human HUVEC with PBMC; actives raise or lower the signal. The method in brief: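 ELISA readout of CD40 in HUVEC/PBMC co-culture (BSK_LPS system), 24 h post-dosing; bidirectional curve fit, DMSO baseline; parallel SRB total-protein staining for cytotoxicity.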

Read-out in assay [4]: E-selectin (Homo sapiens) (UniProt P16581)
As to the kind of experiment: BSK_LPS_Eselectin: BioMAP Diversity Plus: LPS Assay for Eselectin Biomarker Activity (AID 2283077). The conditions noted are these: primary human HUVEC with PBMC; actives raise or lower the signal. The method in brief: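 ELISA readout of E-selectin, 24 h post-dose, HUVEC + PBMC co-culture (LPS system). Gain or loss of signal vs DMSO baseline, bidirectional fit.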

Read-out in assay [5]: Interleukin-8 (IL8), CXCL8 (gene 3576)
As to the kind of experiment: BSK_LPS_IL8: BioMAP Diversity Plus: LPS Assay for Interleukin-8 (IL8) Biomarker Activity (AID 2283078). The note with it: primary human HUVEC with PBMC; actives raise or lower the signal. The method in brief:
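HUVEC + PBMC co-culture, LPS-activated; test chemicals dosed, IL-8 read by ELISA at 24 h. Bidirectional curve fit vs DMSO baseline (gain or loss of signal).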

A short description of assay [6]: BSK_LPS_SRB: Viability Assessment in the BioMAP Diversity Plus: LPS Assay (AID 2283079).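 Note: total protein by sulforhodamine B absorbance as a cytotoxicity measure; measured one day after compound addition; fitted in both directions against DMSO so loss or gain of signal counts.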 The note with it: primary human HUVEC with PBMC. An outline of the steps:
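HUVEC + PBMC co-culture, LPS-stimulated; compound 24 h. 10% TCA fix, 0.1% SRB stain, A560. Bidirectional fit vs DMSO.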

Read-out in assay [7]: Interleukin-1 alpha (IL1a), IL1A (gene 3552)
Description: BSK_LPS_IL1a: BioMAP Diversity Plus: LPS Assay for Interleukin-1 alpha (IL1a) Biomarker Activity (AID 2283080). The note with it: primary human HUVEC with PBMC; actives raise or lower the signal. An outline of the steps:
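HUVEC/PBMC co-culture, LPS system; 24 h after dosing; IL-1a by ELISA; gain or loss of signal fitted bidirectionally vs DMSO baseline.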

Read-out in assay [8]: Monocyte Chemoattractant Protein-1 (MCP1), CCL2 (gene 6347)
Description: BSK_LPS_MCP1: BioMAP Diversity Plus: LPS Assay for Monocyte Chemoattractant Protein-1 (MCP1) Biomarker Activity (AID 2283081). The note with it: primary human HUVEC with PBMC; actives raise or lower the signal. An outline of the steps: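 ELISA read-out of MCP-1 after 24 h chemical dosing of a human umbilical vein endothelial cell/peripheral blood mononuclear cell co-culture stimulated with LPS. Gain or loss of signal fitted relative to DMSO controls.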

Assay [9] is described as follows: BSK_LPS_PGE2: BioMAP Diversity Plus: LPS Assay for Prostaglandin E2 (PGE2) Biomarker Activity (AID 2283082).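 For AC50: secreted prostaglandin E2 measured by ELISA in LPS-stimulated co-culture.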 The conditions noted are these: primary human HUVEC with PBMC; actives raise or lower the signal. An outline of the steps:
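HUVEC plus human PBMC co-culture stimulated with LPS; secreted PGE2 quantified by ELISA 24 h after chemical dosing. Activity fitted bidirectionally against DMSO baseline; parallel SRB staining (0.1% SRB after 10% TCA fixation, 560 nm) flags overt cytotoxicity.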

Read-out in assay [10]: Macrophage colony-stimulating factor (MCSF), CSF1 (gene 1435)
As to the kind of experiment: BSK_LPS_MCSF: BioMAP Diversity Plus: LPS Assay for Macrophage colony-stimulating factor (MCSF) Biomarker Activity (AID 2283083). The note with it: primary human HUVEC with PBMC; actives raise or lower the signal. An outline of the steps: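 HUVEC + PBMC co-culture (human primary), 24 h post-dose; M-CSF by ELISA; gain/loss of signal fitted bidirectionally vs DMSO baseline.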

Read-out in assay [11]: Tissue Factor, F3 (gene 2152)
As to the kind of experiment: BSK_LPS_TissueFactor: BioMAP Diversity Plus: LPS Assay for Tissue Factor Biomarker Activity (AID 2283084). The conditions noted are these: primary human HUVEC with PBMC; actives raise or lower the signal. An outline of the steps: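 HUVEC/PBMC co-culture, LPS-activated; CD142 ELISA read 24 h post-dose; bidirectional curve fit vs DMSO negative control.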

Read-out in assay [12]: Tumor necrosis factor (Homo sapiens) (UniProt P01375)
As to the kind of experiment: BSK_LPS_TNFa: BioMAP Diversity Plus: LPS Assay for Tumour Necrosis Factor alpha (TNFa) Biomarker Activity (AID 2283085). The conditions noted are these: primary human HUVEC with PBMC; actives raise or lower the signal. An outline of the steps: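 Human umbilical vein endothelial cells co-cultured with PBMC and stimulated with LPS. TNFa was measured by ELISA 24 h after chemical dosing, fitted bidirectionally relative to DMSO.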

Read-out in assay [13]: Vascular cell adhesion molecule 1 (VCAM1), VCAM1 (gene 7412)
As to the kind of experiment: BSK_LPS_VCAM1: BioMAP Diversity Plus: LPS Assay for Vascular cell adhesion molecule 1 (VCAM1) Biomarker Activity (AID 2283086). The note with it: primary human HUVEC with PBMC; actives raise or lower the signal. An outline of the steps:
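Human umbilical vein endothelial cells co-cultured with PBMC and stimulated with LPS; VCAM-1 measured by ELISA 24 h after dosing. Bidirectional curve fitting against DMSO baseline; cytotoxicity tracked in parallel by SRB total-protein staining.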

Read-out in assay [14]: CD38, CD38 (gene 952)
Description: BSK_SAg_CD38: BioMAP Diversity Plus: SAg Assay for CD38 Biomarker Activity (AID 2283087). The conditions noted are these: primary human HUVEC with PBMC; actives raise or lower the signal. The method in brief:
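Human HUVEC plus PBMC co-culture stimulated with superantigen; CD38 measured by ELISA 24 h after chemical dosing. Fluorescence read-out, bidirectional fit against DMSO; cytotoxicity tracked in parallel by SRB and Alamar Blue.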

Read-out in assay [15]: CD40, CD40 (gene 958)
As to the kind of experiment: BSK_SAg_CD40: BioMAP Diversity Plus: SAg Assay for CD40 Biomarker Activity (AID 2283088). The conditions noted are these: primary human HUVEC with PBMC; actives raise or lower the signal. The method in brief:
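HUVEC/PBMC co-culture, 24 h post-dose; CD40 by ELISA, fluorescence intensity; bidirectional fit vs DMSO negative control.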

Read-out in assay [16]: CD69, CD69 (gene 969)
As to the kind of experiment: BSK_SAg_CD69: BioMAP Diversity Plus: SAg Assay for CD69 Biomarker Activity (AID 2283089). The conditions noted are these: primary human HUVEC with PBMC; actives raise or lower the signal. The method in brief: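 Values derive from bidirectional fitting relative to DMSO vehicle. Cells: umbilical vein endothelium plus peripheral blood mononuclear cells, treated 24 h before fluorescent ELISA for CD69.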

Read-out in assay [17]: Monocyte Chemoattractant Protein-1 (MCP1), CCL2 (gene 6347)
Description: BSK_SAg_MCP1: BioMAP Diversity Plus: SAg Assay for Monocyte Chemoattractant Protein-1 (MCP1) Biomarker Activity (AID 2283090). The note with it: primary human HUVEC with PBMC; actives raise or lower the signal. An outline of the steps: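 MCP-1 levels in the endothelial–PBMC SAg co-culture were quantified by ELISA at 24 h post-dosing; both increases and decreases versus DMSO scored. Cytotoxicity monitored by SRB total protein in parallel cultures.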

Read-out in assay [18]: E-selectin (Homo sapiens) (UniProt P16581)
Description: BSK_SAg_Eselectin: BioMAP Diversity Plus: SAg Assay for Eselectin Biomarker Activity (AID 2283091). The note with it: primary human HUVEC with PBMC; actives raise or lower the signal. The method in brief: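 E-selectin ELISA readout at 24 h post-dosing in human umbilical vein endothelial cell/PBMC co-culture; gain or loss of signal fitted relative to DMSO baseline.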

Read-out in assay [19]: Monokine induced gamma interferon (MIG), CXCL9 (gene 4283)
Description: BSK_SAg_MIG: BioMAP Diversity Plus: SAg Assay for Monokine induced gamma interferon (MIG) Biomarker Activity (AID 2283092). The conditions noted are these: primary human HUVEC with PBMC; actives raise or lower the signal. The method in brief: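 Values reflect bidirectional fitting of ELISA-measured MIG against DMSO vehicle, taken 24 h after dosing of a co-culture of human umbilical vein endothelial cells and peripheral blood mononuclear cells.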

E-selectin (Homo sapiens), sequence (P16581 whole entry, looked up): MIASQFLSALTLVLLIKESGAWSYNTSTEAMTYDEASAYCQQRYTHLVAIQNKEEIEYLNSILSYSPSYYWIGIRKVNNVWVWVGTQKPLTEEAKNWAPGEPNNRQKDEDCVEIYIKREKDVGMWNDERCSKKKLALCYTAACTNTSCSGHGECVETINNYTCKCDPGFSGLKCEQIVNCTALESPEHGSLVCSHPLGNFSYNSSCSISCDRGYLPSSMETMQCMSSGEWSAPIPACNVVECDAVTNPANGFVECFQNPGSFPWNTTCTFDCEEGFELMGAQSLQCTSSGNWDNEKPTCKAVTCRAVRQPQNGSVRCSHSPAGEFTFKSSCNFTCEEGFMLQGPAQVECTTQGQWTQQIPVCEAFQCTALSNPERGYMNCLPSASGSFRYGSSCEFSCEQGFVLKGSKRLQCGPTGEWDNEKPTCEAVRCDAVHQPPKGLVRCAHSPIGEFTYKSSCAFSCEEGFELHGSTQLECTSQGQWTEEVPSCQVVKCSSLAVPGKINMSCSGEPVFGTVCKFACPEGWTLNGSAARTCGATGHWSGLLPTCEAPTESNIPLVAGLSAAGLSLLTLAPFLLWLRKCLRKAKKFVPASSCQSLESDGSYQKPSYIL
Tumor necrosis factor (Homo sapiens), sequence (P01375 whole entry, looked up): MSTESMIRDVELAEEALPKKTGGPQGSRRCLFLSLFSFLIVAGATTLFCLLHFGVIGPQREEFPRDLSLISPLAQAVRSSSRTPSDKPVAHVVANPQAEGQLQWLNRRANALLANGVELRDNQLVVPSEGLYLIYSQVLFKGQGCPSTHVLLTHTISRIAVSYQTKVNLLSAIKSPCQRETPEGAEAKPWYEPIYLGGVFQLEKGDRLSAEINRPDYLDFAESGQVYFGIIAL

Turning to `CC(=O)O[C@]1(C(C)=O)CC[C@H]2[C@@H]3C[C@H](C)C4=CC(=O)CC[C@]4(C)[C@H]3CC[C@@]21C`, the result in assay [1], in assay [2], in [3], in [4], in [5] and in assay [6] was inactive. For the same compound, the outcome in assay [7], in [8], in [9], in [10], in assay [11] and in [12] was inactive. In addition, the outcome in assay [13], in assay [14], in assay [15], in [16], in assay [17] and in assay [18] was inactive. For the same compound, the outcome in [19] was inactive.
For the compound `O=P(c1ccccc1)(c1ccccc1)c1ccccc1`, the result in assay [1], in [2], in assay [3], in [4], in assay [5] and in [6] was inactive. Further, the result in assay [7], in [8], in [9], in [10], in assay [11] and in [12] was inactive. For the same compound, the result in assay [13], in [14], in assay [15], in assay [16], in assay [17] and in [18] was inactive. The outcome in assay [19] was inactive.
As to `C#C[C@]1(O)CC[C@H]2[C@@H]3CCC4=Cc5oncc5C[C@]4(C)[C@H]3CC[C@@]21C`, the result in assay [1], in assay [2], in assay [3], in [4], in [5] and in [7] was inactive. In addition, the result in assay [8], in assay [10], in [11], in assay [12], in assay [13] and in assay [14] was inactive. In addition, the outcome in assay [15], in assay [16], in [17], in assay [18] and in assay [19] was inactive. Also, the AC50 in [6] was 6.65 µM (active); in [9], 3.97 µM (active).
